# Results as given in the supplement of paper PMC10849652.
# Targets with a hit are over-represented here; the source holds about 7,900 in all. About 0.6% of all pairs of compound and target were hits.
# Assays:
# Test in all cases: log2 fold change, soluble protein after heating vs DMSO (PISA); higher = thermal stabilisation; K562 cells, 10 uM, 30 min; active = over 0.2 and 3.5 SD of the protein, either way, in both replicates (recomputed)
# erlotinib = compound: C#Cc1cccc(Nc2ncnc3cc(OCCOC)c(OCCOC)cc23)c1 [erlotinib]
# Summary of the method: (§1)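 Soluble protein was quantified by TMTpro 16plex LC-MS/MS after channel sums were equalised. It was obtained as the supernatant after 21,000xg for 90 min from pooled aliquots of K562 cells (2×10^6 cells/mL, 10 μM compound, 30 min) heated for 3 min across 48°C-58°C and extracted in PBS with 0.5% NP-40 at 4°C. Thermal stability values are relative to control samples and come from duplicates. They are given as log2 fold changes.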
# [1] = compound: C/C(=N\NC(=O)C1=CC(=CC=C1)S(=O)(=O)N2CCOCC2)/C3=C(C=CC(=C3)Cl)O
# Summary of the method: as §1
# [2] = compound: C1=CC(=C(C=C1Cl)C2=NC3=NC=CN=C3C(=N2)NC4=CC=NC=C4)F
# Summary of the method: as §1
# [3] = compound: C1=CC(=CC=C1C2=NC3=C(N2)C=C(C=C3)C(=O)N)OC4=CC=C(C=C4)Cl
# Summary of the method: as §1
# [4] = compound: C1=CC2=C(C=CC(=C2)/C=C\3/C(=O)NC(=NCC4=CC=CS4)S3)N=C1
# Summary of the method: as §1
# [5] = compound: C1=CC2=NC=CN=C2C=C1/C=C/3\C(=O)NC(=O)S3
# Summary of the method: as §1
# [6] = compound: C1=CC=C(C=C1)C2=NC(=C(N2)C3=CC=NC=C3)C4=CC(=C(C=C4)Cl)O
# Summary of the method: as §1
# [7] = compound: C1=CC=C2C(=C1)C3=NNC4=CC=CC(=C43)C2=O
# Summary of the method: as §1
# [8] = compound: C1CCN(C1)C(=O)NC2=CC=CC(=C2)NC3=NC=C(C(=N3)NCCC4=CN=CN4)Br
# Summary of the method: as §1
# [9] = compound: C1CN(CCC1(CC2=CC=C(C=C2)Cl)N)C3=NC=NC4=C3C=CN4
# Summary of the method: as §1
# IRAK-1-4 Inhibitor I = compound: C1COCCN1CCN2C3=CC=CC=C3N=C2NC(=O)C4=CC(=CC=C4)[N+](=O)[O-] [IRAK-1-4 Inhibitor I]
# Summary of the method: as §1
# ibrutinib = compound: C=CC(=O)N1CCC[C@@H](n2nc(-c3ccc(Oc4ccccc4)cc3)c3c(N)ncnc32)C1 [ibrutinib]
# Summary of the method: as §1
# [10] = compound: CC(=O)c1cnc2ccc(-c3cc(Cl)c(O)c(Cl)c3)nc2c1N[C@H]1CC[C@H](CN(C)C)CC1
# Summary of the method: as §1
# ralimetinib = compound: CC(C)(C)Cn1c(N)nc2ccc(-c3[nH]c(C(C)(C)C)nc3-c3ccc(F)cc3)nc21 [ralimetinib]
# Summary of the method: as §1
# [11] = compound: CC(C)(O)CC(=O)NCCn1ccc2ncnc(Nc3ccc(Oc4cccc(C(F)(F)F)c4)c(Cl)c3)c21
# Summary of the method: as §1
# [12] = compound: CC(C)C1=C2N=C(C=C(N2N=C1)NCC3=CC=CC=C3)NCCCCCCN
# Summary of the method: as §1
# [13] = compound: CC(C)C[C@@H](C=O)NC(=O)[C@H](CC(C)C)NC(=O)[C@H](CC(C)C)NC(=O)OCc1ccccc1
# Summary of the method: as §1
# pinometostat = compound: CC(C)N(C[C@H]1O[C@@H](n2cnc3c(N)ncnc32)[C@H](O)[C@@H]1O)[C@H]1C[C@@H](CCc2nc3cc(C(C)(C)C)ccc3[nH]2)C1 [pinometostat]
# Summary of the method: as §1
# [14] = compound: CC1=C(C(CC(=O)N1)C2=CC=C(C=C2)C(F)(F)F)C(=O)NC3=C(C=C4C(=C3)C=NN4)F
# Summary of the method: as §1
# [15] = compound: CC1=C(C2=C(C=C1)C(=O)C3=CC=CC=C3N2CCCN)C
# Summary of the method: as §1
# UniProt Q9P016, sequence (Q9P016 whole entry, looked up): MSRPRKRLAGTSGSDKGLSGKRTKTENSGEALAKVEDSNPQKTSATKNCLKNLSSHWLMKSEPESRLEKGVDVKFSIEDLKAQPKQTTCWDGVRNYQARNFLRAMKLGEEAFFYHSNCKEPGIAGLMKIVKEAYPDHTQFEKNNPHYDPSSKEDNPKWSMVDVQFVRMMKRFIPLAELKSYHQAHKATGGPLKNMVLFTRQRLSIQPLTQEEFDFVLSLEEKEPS
# UniProt Q5JUR7, sequence (Q5JUR7 whole entry, looked up): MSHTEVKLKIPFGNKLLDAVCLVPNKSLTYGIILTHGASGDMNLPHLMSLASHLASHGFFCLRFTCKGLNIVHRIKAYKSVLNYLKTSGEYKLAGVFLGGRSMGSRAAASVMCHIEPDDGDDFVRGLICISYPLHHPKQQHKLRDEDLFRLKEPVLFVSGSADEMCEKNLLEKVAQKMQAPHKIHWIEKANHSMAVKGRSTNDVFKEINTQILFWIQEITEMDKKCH
# UniProt Q9Y5M8, sequence (Q9Y5M8 whole entry, looked up): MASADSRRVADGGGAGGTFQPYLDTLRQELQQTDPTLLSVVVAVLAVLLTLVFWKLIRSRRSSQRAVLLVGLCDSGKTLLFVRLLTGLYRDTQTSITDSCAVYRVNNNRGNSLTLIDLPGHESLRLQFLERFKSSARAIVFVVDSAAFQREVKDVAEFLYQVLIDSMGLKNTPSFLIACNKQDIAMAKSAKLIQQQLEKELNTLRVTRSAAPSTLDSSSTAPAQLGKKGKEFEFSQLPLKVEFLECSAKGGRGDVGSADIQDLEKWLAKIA
# UniProt Q9UBP0, sequence (Q9UBP0 whole entry, looked up): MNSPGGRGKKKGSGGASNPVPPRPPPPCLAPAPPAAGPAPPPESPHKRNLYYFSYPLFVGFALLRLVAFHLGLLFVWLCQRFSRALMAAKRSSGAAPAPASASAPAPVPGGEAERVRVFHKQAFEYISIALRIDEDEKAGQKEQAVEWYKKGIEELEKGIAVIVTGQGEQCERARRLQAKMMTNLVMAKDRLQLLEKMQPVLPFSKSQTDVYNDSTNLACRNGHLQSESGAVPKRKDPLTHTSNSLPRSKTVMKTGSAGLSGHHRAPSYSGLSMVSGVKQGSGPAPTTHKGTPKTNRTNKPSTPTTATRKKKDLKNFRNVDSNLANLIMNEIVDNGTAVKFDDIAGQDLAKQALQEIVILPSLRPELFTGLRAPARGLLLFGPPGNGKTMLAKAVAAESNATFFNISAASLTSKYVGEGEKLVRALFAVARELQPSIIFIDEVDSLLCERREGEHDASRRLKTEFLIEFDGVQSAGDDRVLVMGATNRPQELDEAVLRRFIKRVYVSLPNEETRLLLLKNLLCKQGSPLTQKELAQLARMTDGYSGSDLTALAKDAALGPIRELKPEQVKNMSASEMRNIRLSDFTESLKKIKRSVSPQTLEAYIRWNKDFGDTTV
# UniProt Q6PCB7, sequence (Q6PCB7 whole entry, looked up): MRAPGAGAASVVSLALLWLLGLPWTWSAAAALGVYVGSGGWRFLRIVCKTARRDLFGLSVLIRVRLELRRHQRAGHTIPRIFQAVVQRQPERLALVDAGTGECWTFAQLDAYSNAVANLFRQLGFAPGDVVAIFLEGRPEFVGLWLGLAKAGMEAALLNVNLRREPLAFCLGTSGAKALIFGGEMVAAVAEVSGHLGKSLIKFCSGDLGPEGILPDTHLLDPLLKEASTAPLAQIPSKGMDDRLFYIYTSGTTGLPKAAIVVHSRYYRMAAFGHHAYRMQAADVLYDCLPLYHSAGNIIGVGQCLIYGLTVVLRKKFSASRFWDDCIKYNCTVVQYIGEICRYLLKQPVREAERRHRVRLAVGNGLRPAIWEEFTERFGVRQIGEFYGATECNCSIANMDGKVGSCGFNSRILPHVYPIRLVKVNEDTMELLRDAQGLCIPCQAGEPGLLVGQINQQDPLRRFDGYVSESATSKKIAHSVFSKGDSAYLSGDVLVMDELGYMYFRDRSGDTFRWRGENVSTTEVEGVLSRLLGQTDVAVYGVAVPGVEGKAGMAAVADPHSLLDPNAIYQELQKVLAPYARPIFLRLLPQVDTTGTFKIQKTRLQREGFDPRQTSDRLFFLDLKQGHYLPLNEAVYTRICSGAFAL
# UniProt P04183, sequence (P04183 whole entry, looked up): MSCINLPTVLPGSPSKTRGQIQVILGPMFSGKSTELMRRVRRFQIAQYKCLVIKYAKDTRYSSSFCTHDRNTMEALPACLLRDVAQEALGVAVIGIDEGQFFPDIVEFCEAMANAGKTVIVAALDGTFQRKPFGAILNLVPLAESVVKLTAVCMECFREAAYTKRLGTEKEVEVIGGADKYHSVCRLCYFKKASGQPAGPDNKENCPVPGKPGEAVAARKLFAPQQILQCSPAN
# UniProt P84103, sequence (P84103 whole entry, looked up): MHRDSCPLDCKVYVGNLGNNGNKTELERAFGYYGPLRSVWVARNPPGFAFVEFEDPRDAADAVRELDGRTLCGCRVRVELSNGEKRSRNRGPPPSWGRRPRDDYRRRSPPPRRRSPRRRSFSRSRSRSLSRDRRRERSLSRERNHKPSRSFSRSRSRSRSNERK
# UniProt Q86VP1, sequence (Q86VP1 whole entry, looked up): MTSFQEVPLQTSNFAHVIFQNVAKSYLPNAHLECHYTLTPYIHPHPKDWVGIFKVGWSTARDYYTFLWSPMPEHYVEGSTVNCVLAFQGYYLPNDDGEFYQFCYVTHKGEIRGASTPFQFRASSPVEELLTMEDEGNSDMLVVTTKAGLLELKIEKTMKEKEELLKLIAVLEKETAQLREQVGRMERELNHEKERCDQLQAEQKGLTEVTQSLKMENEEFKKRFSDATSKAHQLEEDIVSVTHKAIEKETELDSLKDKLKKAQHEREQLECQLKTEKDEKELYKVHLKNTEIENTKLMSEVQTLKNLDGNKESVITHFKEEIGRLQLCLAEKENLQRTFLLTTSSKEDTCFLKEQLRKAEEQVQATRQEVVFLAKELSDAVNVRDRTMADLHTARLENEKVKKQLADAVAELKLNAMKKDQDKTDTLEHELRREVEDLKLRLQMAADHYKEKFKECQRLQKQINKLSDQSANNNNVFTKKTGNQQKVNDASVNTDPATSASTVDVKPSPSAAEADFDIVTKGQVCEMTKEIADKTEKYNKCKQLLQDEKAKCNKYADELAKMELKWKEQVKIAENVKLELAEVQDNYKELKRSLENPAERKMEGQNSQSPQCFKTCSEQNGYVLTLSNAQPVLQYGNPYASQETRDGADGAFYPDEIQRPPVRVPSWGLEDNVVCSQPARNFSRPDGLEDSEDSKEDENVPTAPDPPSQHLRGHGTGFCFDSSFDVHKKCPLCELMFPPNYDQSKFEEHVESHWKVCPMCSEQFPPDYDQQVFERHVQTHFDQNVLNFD
# UniProt Q9NZD8, sequence (Q9NZD8 whole entry, looked up): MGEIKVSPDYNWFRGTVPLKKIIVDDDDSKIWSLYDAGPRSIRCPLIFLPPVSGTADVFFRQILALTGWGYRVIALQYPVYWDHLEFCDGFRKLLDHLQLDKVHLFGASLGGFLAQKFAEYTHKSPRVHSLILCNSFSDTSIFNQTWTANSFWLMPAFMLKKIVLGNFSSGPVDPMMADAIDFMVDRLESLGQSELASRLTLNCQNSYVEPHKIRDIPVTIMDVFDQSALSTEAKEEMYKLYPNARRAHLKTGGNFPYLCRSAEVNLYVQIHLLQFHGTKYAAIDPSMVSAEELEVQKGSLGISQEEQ
# UniProt Q9Y5W9, sequence (Q9Y5W9 whole entry, looked up): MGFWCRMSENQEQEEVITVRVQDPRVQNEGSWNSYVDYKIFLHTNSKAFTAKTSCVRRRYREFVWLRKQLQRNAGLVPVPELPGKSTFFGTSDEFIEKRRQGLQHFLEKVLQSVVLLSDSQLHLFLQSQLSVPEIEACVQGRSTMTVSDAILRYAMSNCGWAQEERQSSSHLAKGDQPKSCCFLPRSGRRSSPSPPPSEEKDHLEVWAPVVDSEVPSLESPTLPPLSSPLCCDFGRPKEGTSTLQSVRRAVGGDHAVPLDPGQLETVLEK
# UniProt Q5M775, sequence (Q5M775 whole entry, looked up): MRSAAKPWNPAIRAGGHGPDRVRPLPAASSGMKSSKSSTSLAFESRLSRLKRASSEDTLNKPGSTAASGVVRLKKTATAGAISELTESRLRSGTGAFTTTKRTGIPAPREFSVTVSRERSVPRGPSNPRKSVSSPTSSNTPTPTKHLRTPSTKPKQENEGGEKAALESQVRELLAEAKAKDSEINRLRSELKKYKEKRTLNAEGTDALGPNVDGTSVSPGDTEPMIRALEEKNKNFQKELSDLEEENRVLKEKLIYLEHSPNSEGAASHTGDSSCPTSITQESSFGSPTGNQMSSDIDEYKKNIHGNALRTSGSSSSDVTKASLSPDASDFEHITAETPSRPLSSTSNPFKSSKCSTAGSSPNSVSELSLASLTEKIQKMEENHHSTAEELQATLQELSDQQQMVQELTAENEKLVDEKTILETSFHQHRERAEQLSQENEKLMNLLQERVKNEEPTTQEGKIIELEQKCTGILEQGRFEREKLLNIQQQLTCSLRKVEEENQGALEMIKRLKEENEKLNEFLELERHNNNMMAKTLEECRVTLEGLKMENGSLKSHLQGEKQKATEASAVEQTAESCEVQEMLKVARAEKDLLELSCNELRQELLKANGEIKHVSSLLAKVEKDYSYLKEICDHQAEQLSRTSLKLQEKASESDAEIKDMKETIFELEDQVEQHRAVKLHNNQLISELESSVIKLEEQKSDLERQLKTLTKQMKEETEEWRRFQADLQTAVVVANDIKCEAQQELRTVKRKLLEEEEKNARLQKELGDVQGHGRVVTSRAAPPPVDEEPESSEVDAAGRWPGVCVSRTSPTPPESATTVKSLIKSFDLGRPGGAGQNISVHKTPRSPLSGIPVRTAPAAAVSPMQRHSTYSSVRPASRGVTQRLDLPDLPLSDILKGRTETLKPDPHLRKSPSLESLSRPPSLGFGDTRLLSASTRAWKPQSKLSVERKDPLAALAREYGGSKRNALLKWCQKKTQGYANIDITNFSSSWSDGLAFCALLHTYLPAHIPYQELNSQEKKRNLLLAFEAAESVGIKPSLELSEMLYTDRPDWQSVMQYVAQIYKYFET
# UniProt P62072, sequence (P62072 whole entry, looked up): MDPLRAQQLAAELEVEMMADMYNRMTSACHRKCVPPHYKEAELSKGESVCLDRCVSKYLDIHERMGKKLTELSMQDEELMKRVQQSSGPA
Target,log2 fold change (erlotinib),log2 fold change [1],log2 fold change [2],log2 fold change [3],log2 fold change [4],log2 fold change [5],log2 fold change [6],log2 fold change [7],log2 fold change [8],log2 fold change [9],log2 fold change (IRAK-1-4 Inhibitor I),log2 fold change (ibrutinib),log2 fold change [10],log2 fold change (ralimetinib),log2 fold change [11],log2 fold change [12],log2 fold change [13],log2 fold change (pinometostat),log2 fold change [14],log2 fold change [15]
TIMM10 (UniProt P62072),-0.109 (inactive),-0.021 (inactive),0.137 (inactive),-0.011 (inactive),0.044 (inactive),0.051 (inactive),0.072 (inactive),0.029 (inactive),-0.014 (inactive),-0.016 (inactive),-0.06 (inactive),0.024 (inactive),-0.041 (inactive),-0.145 (inactive),-0.026 (inactive),0.047 (inactive),-0.09 (inactive),-0.078 (inactive),0.031 (inactive),0.174 (inactive)
SRFBP1 (UniProt Q8NEF9),-0.256 (inactive),-0.082 (inactive),-0.114 (inactive),0.039 (inactive),-0.03 (inactive),0.104 (inactive),-0.08 (inactive),0.082 (inactive),0.069 (inactive),-0.065 (inactive),-0.081 (inactive),-0.037 (inactive),-0.099 (inactive),-0.022 (inactive),0.091 (inactive),0.137 (inactive),0.25 (inactive),0.018 (inactive),0.21 (inactive),0.023 (inactive)
SLC27A1 (UniProt Q6PCB7),-0.003 (inactive),-0.053 (inactive),0.055 (inactive),-0.008 (inactive),0.061 (inactive),0 (inactive),0.016 (inactive),0.012 (inactive),-0.411 (active),-0.064 (inactive),0.052 (inactive),0.064 (inactive),-0.05 (inactive),0.001 (inactive),0.117 (inactive),-0.035 (inactive),-0.04 (inactive),-0.034 (inactive),0.195 (inactive),0.04 (inactive)
SPECC1 (UniProt Q5M775),0.044 (inactive),-0.002 (inactive),0.022 (inactive),0 (inactive),0.056 (inactive),0.02 (inactive),-0.208 (inactive),-0.023 (inactive),0.026 (inactive),0.012 (inactive),0.01 (inactive),-0.068 (inactive),-0.035 (inactive),-0.107 (inactive),0.025 (inactive),0.08 (inactive),0.003 (inactive),-0.25 (inactive),0.048 (inactive),-0.01 (inactive)
TEX30 (UniProt Q5JUR7),0.183 (inactive),0.165 (inactive),-0.011 (inactive),-0.013 (inactive),0.188 (inactive),0.025 (inactive),-0.01 (inactive),0.046 (inactive),-0.147 (inactive),-0.029 (inactive),-0.013 (inactive),0.08 (inactive),-0.048 (inactive),0.053 (inactive),-0.251 (inactive),-0.075 (inactive),0.03 (inactive),0.105 (inactive),0.061 (inactive),0.028 (inactive)
SLC44A2 isoform 2 (UniProt Q8IWA5),0.059 (inactive),0.028 (inactive),-0.059 (inactive),-0.054 (inactive),0.019 (inactive),-0.096 (inactive),0.073 (inactive),-0.065 (inactive),-0.105 (inactive),0.01 (inactive),0.092 (inactive),0.055 (inactive),0.034 (inactive),-0.128 (inactive),-0.006 (inactive),0.296 (active),-0.047 (inactive),0.056 (inactive),-0.078 (inactive),0.034 (inactive)
THYN1 (UniProt Q9P016),-0.061 (inactive),0.007 (inactive),-0.041 (inactive),0.125 (inactive),0 (inactive),0.006 (inactive),-0.032 (inactive),0.145 (inactive),-0.002 (inactive),-0.037 (inactive),-0.032 (inactive),-0.028 (inactive),0.039 (inactive),-0.01 (inactive),0.036 (inactive),-0.046 (inactive),0.025 (inactive),0.004 (inactive),-0.033 (inactive),0.331 (active)
SNX6 (UniProt Q9UNH7),0.093 (inactive),0.056 (inactive),0.035 (inactive),0.017 (inactive),0.042 (inactive),-0.057 (inactive),-0.053 (inactive),-0.159 (inactive),0.053 (inactive),-0.018 (inactive),0.012 (inactive),0.035 (inactive),-0.233 (inactive),-0.035 (inactive),-0.249 (inactive),-0.234 (inactive),0.013 (inactive),0.048 (inactive),0.026 (inactive),-0.013 (inactive)
SRSF3 (UniProt P84103),-0.074 (inactive),-0.03 (inactive),-0.35 (inactive),0.053 (inactive),-0.074 (inactive),-0.009 (inactive),-0.003 (inactive),0.006 (inactive),0.097 (inactive),-0.107 (inactive),-0.207 (inactive),0.11 (inactive),-0.035 (inactive),0.112 (inactive),0.19 (inactive),0.083 (inactive),0.152 (inactive),0.064 (inactive),0.125 (inactive),-0.134 (inactive)
SPAST (UniProt Q9UBP0),0.139 (inactive),0.129 (inactive),0.032 (inactive),-0.046 (inactive),0.06 (inactive),0.028 (inactive),0.007 (inactive),0.064 (inactive),-0.048 (inactive),-0.004 (inactive),0.054 (inactive),-0.015 (inactive),-0.073 (inactive),0.015 (inactive),-0.157 (inactive),-0.063 (inactive),0.013 (inactive),0.002 (inactive),-0.019 (inactive),0.114 (inactive)
SRPRB (UniProt Q9Y5M8),-0.015 (inactive),0.106 (inactive),0.122 (inactive),-0.018 (inactive),0.045 (inactive),-0.036 (inactive),0.089 (inactive),0.024 (inactive),-0.006 (inactive),0.017 (inactive),-0.021 (inactive),0.004 (inactive),-0.014 (inactive),0.034 (inactive),-0.055 (inactive),-0.036 (inactive),-0.051 (inactive),-0.026 (inactive),-0.109 (inactive),0.292 (active)
SPG21 (UniProt Q9NZD8),0.014 (inactive),0.075 (inactive),-0.08 (inactive),0.021 (inactive),-0.045 (inactive),0.054 (inactive),0.103 (inactive),0.083 (inactive),-0.032 (inactive),0.012 (inactive),-0.042 (inactive),-0.167 (inactive),-0.046 (inactive),0.014 (inactive),0.043 (inactive),-0.007 (inactive),0.021 (inactive),0.019 (inactive),-0.062 (inactive),0.072 (inactive)
SNX11 (UniProt Q9Y5W9),0.034 (inactive),-0.029 (inactive),0.035 (inactive),0.037 (inactive),-0.048 (inactive),-0.028 (inactive),-0.035 (inactive),-0.042 (inactive),-0.079 (inactive),0.071 (inactive),0.069 (inactive),0.13 (inactive),-0.062 (inactive),-0.001 (inactive),0.085 (inactive),-0.218 (inactive),0.043 (inactive),-0.067 (inactive),0.134 (inactive),-0.101 (inactive)
TAX1BP1 (UniProt Q86VP1),-0.079 (inactive),-0.005 (inactive),0.007 (inactive),0.044 (inactive),0.035 (inactive),0.037 (inactive),-0.044 (inactive),-0.006 (inactive),-0.015 (inactive),-0.027 (inactive),-0.015 (inactive),-0.007 (inactive),-0.195 (inactive),0.066 (inactive),-0.008 (inactive),-0.124 (inactive),0.076 (inactive),0.088 (inactive),0.075 (inactive),-0.006 (inactive)
TK1 (UniProt P04183),-0.029 (inactive),0.004 (inactive),0.044 (inactive),0.017 (inactive),-0.02 (inactive),-0.012 (inactive),-0.03 (inactive),-0.011 (inactive),-0.028 (inactive),0.046 (inactive),0.037 (inactive),0.025 (inactive),0.003 (inactive),-0.048 (inactive),-0.016 (inactive),0.059 (inactive),-0.001 (inactive),-0.013 (inactive),0.06 (inactive),-0.01 (inactive)
